Here are results for eleven compounds from PubChem BioAssay (NCI).

Assay [1] in a line: NCI Yeast Anticancer Drug Screen. Data for the rad50 strain (AID 155).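 Note: 0% = growth of vehicle-only cultures of the same strain.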 To be noted: S. cerevisiae rad50 strain growth inhibition; at 50.0 µM; stronger effect = higher value. The procedure, abridged:
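Cells are treated with compound, grown, and their growth is then scored against vehicle-only cultures of the same repair-deficient yeast strain.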

A short description of assay [2]: NCI Yeast Anticancer Drug Screen. Data for the mec2-1 strain (AID 157). The following applies: S. cerevisiae mec2-1 strain, at 50.0 µM, stronger effect = higher value. The procedure, abridged: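 Using mec2-1 yeast: add compound, measure growth, express inhibition versus vehicle-treated cultures.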
The nature of assay [3]: NCI Yeast Anticancer Drug Screen. Data for the sgs1 mgt1 strain (AID 161).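 Note: 0% = growth of cultures given vehicle only.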 To be noted: S. cerevisiae sgs1 mgt1 strain, at 50.0 µM, stronger effect = higher value. An outline of the steps:
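Compounds are added to genetically altered yeast, and growth is compared with cultures given vehicle alone to give percent inhibition.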

Assay [4] in a line: NCI Yeast Anticancer Drug Screen. Data for the cln2 rad14 strain (AID 165).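 Note: 0% = growth equal to vehicle treated cultures.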 The following applies: S. cerevisiae cln2 rad14 strain, at 50.0 µM, stronger effect = higher value. An outline of the steps: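 Yeast strain cln2 rad14, bearing defects in cell cycle control and DNA repair, serves as the test system; values reflect growth inhibition compared with vehicle.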
The nature of assay [5]: NCI Yeast Anticancer Drug Screen. Data for the bub3 strain (AID 167). The following applies: S. cerevisiae bub3 mutant strain, at 50.0 µM, stronger effect = higher value. An outline of the steps:
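Part of a panel of yeast mutants defective in DNA damage repair or cell cycle regulation. Each strain is grown with compound, and inhibition is calculated relative to solvent-treated cultures.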

Assay [6] can be described thus: NCI Yeast Anticancer Drug Screen. Data for the mlh1 rad18 strain (AID 175). The following applies: S. cerevisiae mlh1 rad18 strain growth inhibition; at 50.0 µM; stronger effect = higher value. An outline of the steps:
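Steps: expose repair-defective yeast to compound; measure growth; express inhibition against vehicle-treated controls.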

SMILES strings stand for the structures. Where “and” joins values, the source holds several entries; their conditions need not be identical. Equal values may be shown once. Compounds without any hit were thinned out: in the full panel of roughly 79,000, 15% have a hit. A number with no mark means an inactive call. Calls of active or inactive are those of the source. Cut-off read from the data, not from the text of the source: active = growth inhibition above about 70%; inactive = the rest.

`CC1(C)CC(OP(=O)(Cl)OC2CC(C)(C)N(O)C(C)(C)C2)CC(C)(C)N1O`: the growth inhibition in assay [1] is 1.8%; in assay [2], -0.75%; in assay [3] it was 7.85%; in assay [4], -7.35%; in assay [5], 1.1%; in assay [6] it was -7.65%.

Turning to `C/C=C/CC1(C(C)C)C(=O)NC(=O)NC1=O`, the growth inhibition is 8.6% and 18.7% in assay [1]; 11.2% and 8% in assay [2]; -4.2% and 10.8% in assay [3]; 3.8% and 10.6% in assay [4]; -1.25% and 1.2% in assay [5]; -1.65% and 8.4% in assay [6].

`O.O.[NH-]C1CCCCC1[NH-].[Pt+2]` (stereo unspecified): the growth inhibition in assay [1] was 19.6%; in assay [2], 33.6%; in assay [3], 6.25%; in assay [4] it was -5.95%; in assay [5] it was 3.05%; in assay [6], 44.2%.

For the compound `CC(NCCO)C(O)c1ccccc1` (stereo unspecified), the growth inhibition was -23.9% in assay [1]; -42.5% in assay [2]; -2.25% in assay [3]; 8.5% in assay [4]; -21.2% in assay [5]; -16.6% in assay [6].

Consider `N#CCCCl`, for which the growth inhibition was -13.7% in assay [1]; -1.9% in assay [2]; 13.6% in assay [3]; -23.4% in assay [4]; -1.65% in assay [5]; -19.8% in assay [6].

With `Nc1ccc(S(=O)(=O)c2ccc(NCN3C(=O)NC(=O)C(=O)C3=O)cc2)cc1`, the growth inhibition in assay [1] was 24.9%; in assay [2], 8.15%; in assay [3], -11.4%; in assay [4], 27.6%; in assay [5] it was 13.6%; in assay [6] it was 7.8%.

As for `COP(=O)(OC)N1CCCCC1`, the growth inhibition in assay [1] was 29%; in assay [2] it was 20.4%; in assay [3] it was 12.7%; in assay [4], 12.4%; in assay [5] it was 22%; in assay [6], 27.6%.

Regarding `CCCCCCCCCCCCC(=O)O.[Pb]`, the growth inhibition in assay [1] was 1.45%; in assay [2], 10.2%; in assay [3], -14.4%; in assay [4], 24.2%; in assay [5], -2.05%; in assay [6], 3.35%.

In the case of `CCC(c1ccc(OC)cc1)C(N)c1ccc(OC)cc1` (stereo unspecified), the growth inhibition was -14.3% in assay [1]; 1.05% in assay [2]; -11.9% in assay [3]; -10.5% in assay [4]; -4.35% in assay [5]; -0.3% in assay [6].

For `O.O.O=Cc1ccccc1O.O=Cc1ccccc1O.[Co]`, the growth inhibition in assay [1] was 98.2% (active); in assay [2] it was 92.2% (active); in assay [3], 97.8% (active); in assay [4] it was 79.1% (active); in assay [5] it was 92.5% (active); in assay [6] it was 98.3% (active).

On to `CC(C)CCCCCc1ccc(OCCOc2ccc(C(=O)Nc3ccc(S(=O)(=O)F)cc3[N+](=O)[O-])cc2)cc1`, for which the growth inhibition was 42.1% in assay [1]; -8.75% in assay [2]; 26.2% in assay [3]; -11.7% in assay [4]; 0.5% in assay [5]; 9.85% in assay [6].
